# Records with an inconclusive call do not appear. A call without a number means that no potency is given here. Calls of active or inactive are those of the source. Unless noted, calls come from the whole dose curve; as a rule, active = well fitted curve in the direction sought with a large enough effect; inconclusive = small, poorly fitted or top-dose-only effect, or another doubt; inactive = no such curve, though single readings can be large; an effect the other way counts as inactive or inconclusive.
# Assays:
# [1] = qHTS assay for measurement of the activity of small molecule inhibitors on Zika virus induced Caspase-3 activity in human iPSC derived neural progenitor cells (hNPCs) (AID 1224857); note: nearly all actives have a fitted effect of over 65% in size
# In short: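 Caspase-3/7 induction by a 6-hour ZIKV infection was quantified with a luminescent Caspase-Glo 3/7 reagent incubated 30 minutes at room temperature. Compounds were preincubated with hNPCs for 1 hour; inhibition was calculated against uninfected and infected control wells.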
# [2] = qHTS assay for measurement of the activity of small molecule inhibitors on Zika virus induced Caspase-3 activity in human astrocytoma cells (AID 1224859)
# In short: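 In SNB-19 cells plated at 250 cells/well and grown 16-20 h, compounds were applied 1 h before ZIKV (2 FFU/cell). Six hours later caspase-3/7 luminescence was recorded.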
# [3] = Natriuretic polypeptide receptor (hNpr1) antagonism - Pilot counterscreen GloSensor control cell line (AID 1347045; calls by dose curve; note: potency is the fitted concentration of half-maximal effect)
# In short: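 HEK293 cGMP GloSensor cells preloaded 2 h with 2% GloSensor reagent, then compound 30 min before baseline luminescence read. Stimulated with 50 uM sodium nitroprusside, 20 min at room temperature, then read again; counterscreen for Npr1 antagonism.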
# [4] = P-glycoprotein substrates identified in KB-3-1 adenocarcinoma cell line, qHTS therapeutic library screen (AID 1346986); note: nearly all actives have a fitted effect of over 60% in size;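 note: potency is the fitted concentration of half-maximal effect; potency is for cytotoxicity meaning loss of cell viability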
# In short: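 KB-3-1 parental and colchicine-selected P-gp-overexpressing KB-8-5-11 cells (colchicine omitted during assay), 500 cells/well, dosed in dose-response for 72 h at 37 °C; CellTiter-Glo luminescence. Cytotoxic: curve class -1.1 to -2.4, max response >50%, AC50 < 10 uM.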
# [5] = P-glycoprotein substrates identified in KB-8-5-11 adenocarcinoma cell line, qHTS therapeutic library screen (AID 1346987); note: nearly all actives have a fitted effect of over 65% in size; note: potency is the fitted concentration of half-maximal effect
# In short: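 KB-8-5-11, a colchicine-selected P-gp-overexpressing KB-3-1 subline, was grown without colchicine for the assay. Cells were seeded at 500 cells/well, dosed in concentration-response and incubated 72 h at 37 degree C, 5% CO2. Viability was read by CellTiter-Glo luminescence.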
# [6] = target: Atrial natriuretic peptide receptor 1 (Homo sapiens) (UniProt P16066); assay: Natriuretic polypeptide receptor (hNpr1) antagonism - Pilot screen (AID 1347049; calls by dose curve;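 note: agonist-evoked cGMP luminescence read 20 min after hNppA addition; series mostly up to about 58 µM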)
# In short: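 HEK293 cells expressing hNpr1 and GloSensor cGMP luciferase, 1500/well, loaded with 2% GloSensor reagent 2 h, compound 30 min at room temperature; luminescence read before and 20 min after 0.1 nM hNppA stimulation.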
# [7] = target: Atrial natriuretic peptide receptor 2 (Homo sapiens) (UniProt P20594); assay: Natriuretic polypeptide receptor (hNpr2) antagonism - Pilot subtype selectivity assay (AID 1347050; calls by dose curve)
# In short: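 HEK293 cells expressing hNpr2 and a GloSensor cGMP luciferase sensor, 1500/well, preloaded 2 h with 2% GloSensor reagent, compound 30 min, then 1 nM hNppC for 20 min. Antagonism from luminescence after versus baseline pre-read; LOPAC in 1:5 titrations.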
# Chain of Atrial natriuretic peptide receptor 1 (Homo sapiens) (P16066 whole entry, looked up): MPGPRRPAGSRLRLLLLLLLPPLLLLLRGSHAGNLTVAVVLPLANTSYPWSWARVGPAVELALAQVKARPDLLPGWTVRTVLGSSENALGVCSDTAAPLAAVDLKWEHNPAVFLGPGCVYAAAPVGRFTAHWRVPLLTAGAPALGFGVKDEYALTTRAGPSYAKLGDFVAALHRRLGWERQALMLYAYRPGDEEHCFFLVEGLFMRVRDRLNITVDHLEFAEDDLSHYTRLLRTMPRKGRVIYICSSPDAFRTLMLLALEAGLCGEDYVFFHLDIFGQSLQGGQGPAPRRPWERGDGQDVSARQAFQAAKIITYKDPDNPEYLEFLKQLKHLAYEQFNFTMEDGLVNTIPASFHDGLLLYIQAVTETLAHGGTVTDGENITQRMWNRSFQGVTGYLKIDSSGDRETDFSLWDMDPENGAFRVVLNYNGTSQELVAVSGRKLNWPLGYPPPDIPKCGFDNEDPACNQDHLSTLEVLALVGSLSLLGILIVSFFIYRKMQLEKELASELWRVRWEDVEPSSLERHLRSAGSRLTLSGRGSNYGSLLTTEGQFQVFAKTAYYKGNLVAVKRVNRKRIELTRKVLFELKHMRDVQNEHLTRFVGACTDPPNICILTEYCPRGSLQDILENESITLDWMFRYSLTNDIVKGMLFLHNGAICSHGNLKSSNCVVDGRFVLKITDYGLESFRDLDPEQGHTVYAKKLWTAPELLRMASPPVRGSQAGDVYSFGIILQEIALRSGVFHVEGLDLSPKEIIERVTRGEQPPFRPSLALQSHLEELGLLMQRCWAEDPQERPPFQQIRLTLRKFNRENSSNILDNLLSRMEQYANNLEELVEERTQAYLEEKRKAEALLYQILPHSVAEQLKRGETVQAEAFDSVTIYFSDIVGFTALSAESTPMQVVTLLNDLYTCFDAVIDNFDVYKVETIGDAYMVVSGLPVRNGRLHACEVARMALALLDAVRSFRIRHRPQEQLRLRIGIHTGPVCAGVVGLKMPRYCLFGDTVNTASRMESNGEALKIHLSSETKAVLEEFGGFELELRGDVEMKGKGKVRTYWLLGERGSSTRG
# Chain of Atrial natriuretic peptide receptor 2 (Homo sapiens) (P20594 whole entry, looked up): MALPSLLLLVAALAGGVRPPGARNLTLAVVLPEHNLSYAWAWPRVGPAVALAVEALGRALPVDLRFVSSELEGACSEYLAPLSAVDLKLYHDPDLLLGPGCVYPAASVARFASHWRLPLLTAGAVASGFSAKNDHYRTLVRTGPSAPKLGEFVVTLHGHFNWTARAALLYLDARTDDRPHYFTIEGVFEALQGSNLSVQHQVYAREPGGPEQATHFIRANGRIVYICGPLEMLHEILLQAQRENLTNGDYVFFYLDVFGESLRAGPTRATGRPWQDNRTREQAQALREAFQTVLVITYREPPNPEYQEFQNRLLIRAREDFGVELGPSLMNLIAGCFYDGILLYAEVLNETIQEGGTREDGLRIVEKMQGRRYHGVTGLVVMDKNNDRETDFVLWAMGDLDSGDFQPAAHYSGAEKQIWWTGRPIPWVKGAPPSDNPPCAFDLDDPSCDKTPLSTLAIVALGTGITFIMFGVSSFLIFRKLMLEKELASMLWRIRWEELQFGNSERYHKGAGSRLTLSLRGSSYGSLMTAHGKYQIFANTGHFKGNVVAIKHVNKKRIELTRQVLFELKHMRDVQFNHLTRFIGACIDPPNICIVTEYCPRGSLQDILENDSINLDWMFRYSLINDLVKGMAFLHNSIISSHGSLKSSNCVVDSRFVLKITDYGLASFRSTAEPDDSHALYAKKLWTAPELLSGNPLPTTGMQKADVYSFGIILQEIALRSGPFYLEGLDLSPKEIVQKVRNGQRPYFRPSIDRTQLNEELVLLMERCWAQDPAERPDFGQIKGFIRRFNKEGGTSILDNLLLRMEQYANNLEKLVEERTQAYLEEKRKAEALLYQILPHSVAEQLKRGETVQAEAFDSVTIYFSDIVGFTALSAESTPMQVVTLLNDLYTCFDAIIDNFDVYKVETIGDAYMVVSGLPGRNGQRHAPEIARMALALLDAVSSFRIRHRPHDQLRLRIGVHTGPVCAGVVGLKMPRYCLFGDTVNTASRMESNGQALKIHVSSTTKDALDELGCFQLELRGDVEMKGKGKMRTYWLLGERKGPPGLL
Structure (SMILES),Potency [1],Potency [2],Potency [3],Potency [4],Potency [5],Potency [6],Potency [7]
c1ccc(C(NCCNC(c2ccccc2)c2ccccc2)c2ccccc2)cc1,inactive,inactive,13.1 µM (active),–,–,–,–
O=C1Cc2c([nH]c3ccc(Br)cc23)-c2ccccc2N1,inactive,inactive,–,11.6 µM (active),–,–,–
N#Cc1cc([N+](=O)[O-])c2sc(C(N)=O)[n+]([O-])c2c1,inactive,inactive,14.7 µM (active),inactive,inactive,inactive,–
NC1(C(=O)O)CCc2cc(C(=O)O)ccc21 (stereo not given),inactive,inactive,inactive,–,–,inactive,–
CN1C2CCC1CC(OC(c1ccccc1)c1ccccc1)C2 (stereo not given),inactive,inactive,inactive,–,–,–,–
Clc1nccc2c1ccc1ccccc12,inactive,inactive,inactive,–,–,inactive,–
C[C@H](NC(=O)/C(C#N)=C/c1ccc(O)c(O)c1)c1ccccc1,inactive,inactive,inactive,–,–,inactive,–
c1ccc2nc(C3=NCCN3)ccc2c1,inactive,inactive,inactive,–,–,inactive,–
C=CCNc1ncnc2ccc(Br)cc12,inactive,inactive,inactive,–,–,inactive,–
CCCCCCCC/C=C\CCCCCCCC(=O)NCCc1ccc(O)c(O)c1,inactive,inactive,inactive,–,–,inactive,–
Nc1ncnc2c1c(-c1ccc(Oc3ccccc3)cc1)cn2C1CCCC1,inactive,inactive,–,1.64 µM (active),14.6 µM (active),–,inactive
CC(=O)N[C@@H](Cc1c[nH]c2ccccc12)C(=O)OCc1cc(C(F)(F)F)cc(C(F)(F)F)c1,inactive,inactive,–,–,–,–,–
CNCCc1cnc(CCC(c2ccccc2)c2ccccc2)[nH]1,inactive,inactive,inactive,–,–,inactive,–

# Reference: PubChem BioAssay (NCATS)
